From PubChem
Gal4-VP16 FLuc = inhibits Gal4-VP16 luciferase reporter, ROR gamma counter-screen | Drosophila S2 Gal4-VP16 UAS-luciferase, luminescence, 20 h | Potency, µM (doses to about 53.6 µM), inactives show at the top dose activity, negative = inhibition, usual class: inhibitors | 310,000 tested, 3.5% active | AID 2546;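 further: Gal4-VP16 expression switched on by copper sulfate through the metallothionein promoter; potency means the concentration at half of the fitted maximal effect; on the % scale 0 is the no-effect control and ±100 the full control effect; nearly all actives have a fitted effect of over 50% in size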
SW480 rereplic = induces DNA re-replication in SW480 colon adenocarcinoma cells. Potency, µM (series often up to 46.1 µM), without a hit: at the highest dose re-replication activation, actives largely listed as activators. SW480 DNA re-replication, Hoechst DNA content imaging, 48 h. AID 624297. 340,000 tested, 1.8% active; further: potency means the concentration at half of the fitted maximal effect; % of control where 0% means no effect; nearly all actives have a fitted effect of over 55% in size
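Quantitative HTS format with DMSO vehicle controls; 48 hr drug incubation at 37 C, then 40 min Hoechst staining and scanning imager measurement at 405 nm excitation.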
IL1B secr inh = blocks inflammasome-driven IL-1 beta release | THP-1 LPS/ATP IL-1B secretion, AlphaLISA, 16 h; active compounds read low | activity change, % at 57.5 µM | 360,000 tested, 4.7% active; in the data active means activity change below about -50%; inconclusive means mostly about -30% to -49%; further: on the % scale 0 is the no-effect control and ±100 the full control effect
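THP-1 cells pretreated 1 hr with compounds (up to 57.5 uM final), then stimulated with LPS (250 ng/mL final) plus ATP (1.25 mM final); secreted IL-1B measured by AlphaLISA after 16 hr, decreased signal indicating inhibition.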
MCF10A rereplic = induces DNA re-replication in MCF 10a normal breast cells; MCF 10A DNA re-replication, Hoechst nuclear intensity, 48 h; Potency, µM (highest dose often 46.1 µM), without a hit: at the top dose activity, positive = re-replication, most hits filed as activators; 350,000 tested, 2.9% active; AID 624296; further: potency means the concentration at half of the fitted maximal effect; % of control where 0% means no effect; nearly all actives have a fitted effect of over 50% in size
RORgamma inh = blocks mouse ROR gamma transcriptional activity. P51450. Drosophila S2 Gal4-RORgamma UAS-luciferase reporter, 20 h. Potency, µM (titrated, usually from 53.6 µM), for the others: top-dose activity change, negative = inhibition, actives largely listed as inhibitors. 310,000 tested, 5.4% active; further: potency means the concentration at half of the fitted maximal effect; on the % scale 0 is the no-effect control and ±100 the full control effect; nearly all actives have a fitted effect of over 60% in size
Target sequence (P51450 whole entry, looked up, the tested form may be a part): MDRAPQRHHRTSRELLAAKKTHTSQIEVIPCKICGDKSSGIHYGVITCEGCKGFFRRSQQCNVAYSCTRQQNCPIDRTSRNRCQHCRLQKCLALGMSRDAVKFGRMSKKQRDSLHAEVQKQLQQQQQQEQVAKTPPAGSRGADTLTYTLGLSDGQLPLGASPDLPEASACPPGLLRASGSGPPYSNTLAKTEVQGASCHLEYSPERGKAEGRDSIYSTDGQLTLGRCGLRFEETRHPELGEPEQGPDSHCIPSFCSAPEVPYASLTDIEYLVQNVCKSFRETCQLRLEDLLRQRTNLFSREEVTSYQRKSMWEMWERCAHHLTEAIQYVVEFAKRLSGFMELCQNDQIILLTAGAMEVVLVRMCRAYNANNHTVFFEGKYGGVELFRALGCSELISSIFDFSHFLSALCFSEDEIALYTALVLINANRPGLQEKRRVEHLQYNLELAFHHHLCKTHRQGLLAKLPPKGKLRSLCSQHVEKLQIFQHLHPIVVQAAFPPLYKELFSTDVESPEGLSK
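Using a luciferase readout, inhibitors were identified by reduced reporter activity in Drosophila cells coexpressing a copper-inducible Gal4–ROR gamma fusion and UAS-driven Photinus luciferase, incubated 20 hr after 700 uM copper sulfate.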
The depositor's hits bear a star; i = inactive; ? = inconclusive; / = no result shown; [ ] = dose if it differs, or a comment. Shown are actives, neighbours in structure and some others; about 11% of the full set was active somewhere. Unless noted, the call rests on the fitted dose curve; in most records, active means well fitted curve in the direction sought with a large enough effect; inconclusive means small, poorly fitted or top-dose-only effect, or another doubt; inactive means no such curve, though single readings can be large; an effect the other way counts as inactive or inconclusive.

SMILES | Gal4-VP16 FLuc | SW480 rereplic | IL1B secr inh | MCF10A rereplic | RORgamma inh
Cc1cccc(/C=N/NC(=O)c2ccccc2OCc2cccc(Br)c2)n1 | ? | 19% | -87* | 18µM* | 16µM*
CCc1ccc(NC(=O)CSc2nc3ccccc3nc2N2CCCCC2)cc1 | -13% | 2% | 32 | 10µM* | -1%
COC(=O)C[C@H]1CC[C@@H](NC(=O)Nc2cccc(OC)c2)[C@@H](CO)O1 | / | / | 10 | / | /
Cc1ccc(O)c(NC(=O)c2onc(C)c2Cl)c1 | ? | 4% | -15 | -3% | 19%
O=C(CSC1=NNC(c2ccccn2)S1)Nc1ccc(C(F)(F)F)cc1 (centres undefined) | 5µM* | ? | 153 | ? | 3.2µM*
Cc1cccc(C)c1NC(=O)CNC(=O)C(C)NC(C)c1ccccc1Br (centres undefined) | / | -1% | 5 | 1% | /
COc1cccc(/C=N\NC(C)=O)c1OC/C=C/c1ccccc1 | 11µM* | ? | 0 | 25% | 8.9µM*
CCC(c1ccccc1)c1noc(CCN(CC)CC)n1 (centres undefined) | / | / | -16 | / | /
COc1ccc(NC(=O)CCC(=O)Nc2cc(OC)c(NC(=O)c3cccs3)cc2OC)cc1 | 2% | -3% | -12 | -2% | 38%
Cc1ccccc1CN(C)CC(=O)Nc1ccccc1Oc1ccccc1 | -16% | 5% | -14 | ? | -3%
COc1ccc(S(=O)(=O)N(C)c2ccc(C(=O)Nc3cccnc3)cc2)cc1OC | 1% | -23% | i | -2% | 36%
CN(C)CCN(C(=O)c1ccc2ccccc2c1)c1nc2ccc(Br)cc2s1 | -5% | -8% | -11 | 6% | 8%
CCOC(=O)c1cc(-c2ccccc2)sc1NC(=O)C(C)N1C(=O)NC(C)(c2ccc(Cl)cc2)C1=O (centres undefined) | 10% | 6% | -53* | 13% | 15%
CC1=NN(C(=O)c2csc(C)c2)C(O)(C(F)(F)F)C1 (centres undefined) | 5.6µM* | 3% | 13 | 0% | 3.5µM*
COc1c2ccccc2nn1C(C)C | / | / | 50 | / | /
Cc1[nH]c2ccccc2c1/C=N/Nc1nc(Nc2ccccc2)nc(N2CCOCC2)n1 | 0% | ? | -80* | ? | ?
CN(C)c1cc(C(F)(F)F)nc(-c2ccccn2)n1 | ? | -5% | -4 | 0% | ?
COc1ccc(N2COC3c4cccc5cccc(c45)C32)cc1 (centres undefined) | 5% | 1% | -10 | 23µM* | -32%
CC(C)Cn1nnnc1S(=O)(=O)Cc1ccccc1 | 7% | / | / | / | 14%
Cc1nc2c(c(=O)[nH]1)CSCC2 | -1% | / | / | / | 18%
COC(=O)C[C@@H]1C[C@@H]2c3cc(NS(=O)(=O)c4ccc(F)cc4)ccc3O[C@@H]2[C@@H](CO)O1 | / | / | 8 | / | /
CCOC(C)(C)C | -2% | / | / | / | -22%
COc1ccc(NC(=S)Nc2ccc(Oc3ccccc3)cc2)cc1 | -6% | 3% | -23 | 17% | 11%
COc1ccc(CNc2ccc(Cl)cc2)cc1Cn1ccnc1 | ? | -3% | -71* | ? | 15%
COc1ccc(C(=O)CN2CCN(c3ccc(F)cc3)CC2)cc1 | 22% | -5% | 7 | 13% | 13%[1.91 µM]
SMILES | Gal4-VP16 FLuc | SW480 rereplic | IL1B secr inh | MCF10A rereplic | RORgamma inh
COc1ccc(C(=O)N2CCN(c3cccc(Cl)c3)CC2)cc1S(=O)(=O)NC1CC1 | / | 24% | 22 | 23µM* | /
Cn1cccc1/C=N\NC(=O)Cc1ccc(Br)c2ccccc12 | 11µM* | ? | 15 | ? | ?
O=C(O)c1ccc(/C=C/C(=O)c2ccc3c(c2)OCCCO3)cc1 | 10µM* | 21µM* | -103* | ? | 5µM*
Cc1ccc(-c2ccc3c(c2)O[C@H](CN(C)Cc2cncnc2)[C@@H](C)CN([C@H](C)CO)S3(=O)=O)cc1 | / | / | -29 | / | /
COc1ccc(NS(=O)(=O)c2cc(OC)ccc2NC(=O)c2cc(C)oc2C)cc1 | -3% | 13µM* | 41 | 13µM* | 0%
Cc1ccc(Cn2c(/C=C/c3ccco3)nc3ccccc32)cc1 | ? | -9% | -105* | -2% | 11µM*
CC12CC(NC(=O)N1c1cccc(C(=O)Nc3ncn[nH]3)c1)c1ccccc1O2 (centres undefined) | -1% | -4% | -68* | 0% | 0%
COc1cccc(N2CN(C3CCCCC3)CNC2=S)c1 | -1% | ? | / | ? | ?
c1ccc2[nH]ccc2c1 | -2% | -4% | / | -4% | 9%
O=C(Nc1cccc(-c2ccc(N3CCOCC3)nn2)c1)c1ccccc1 | / | -127% | -21 | 18% | /
Cc1ccc(S(=O)(=O)c2cn(C)c3cc(N4CCN(C)CC4)c(F)cc3c2=O)c(C)c1 | ? | 1.6µM* | -93* | -2% | ?
Cc1ccc(S(=O)(=O)OCCc2ccccc2)cc1 | -14% | / | / | / | 2%
COc1ccccc1NC(=O)c1ccc(S(=O)(=O)N2CCOCC2)cc1 | 2% | 4% | -19 | -4% | 9%
CCCCN1C(=S)NC[C@@H]1Cc1cccc2ccccc12 | 11µM* | -2% | 13 | 2% | 3.2µM*
COCCn1c(SCC(=O)Nc2ccc(OC)cc2OC)nc2ccccc2c1=O | 2% | -7% | 5 | 7% | ?
COc1ccc(Cl)cc1-c1nc(SCC(=O)NCC2CCCO2)n[nH]1 (centres undefined) | / | -8% | 5 | -6% | /
CCOC(=O)C1=C(C)N(CCCC(=O)O)C(=O)NC1c1ccc(Cl)cc1Cl (centres undefined) | 5% | -3% | 19 | 9% | -8%
Cc1nn(Cc2c(Cl)cccc2Cl)c(Cl)c1/C=C/C(=O)OCC(=O)NCC(F)(F)F | 6% | -4% | 19 | -2% | ?
COc1ccccc1/C=C/C(=O)c1ccc(Cl)cc1 | -5% | ? | -56* | ? | ?
CC(C)(C)S(=O)N1Cc2cc(=O)n(Cc3ccccc3)c(CCO)c2[C@@H]1CCO (some centres undefined) | / | 4%[9.22 µM] | 12 | -4% | /
O=C(Cn1nnc2ccccc21)OCc1ccccc1 | -15% | -2% | 14 | 0.65µM* | 17%
CCOc1ccc(C(=O)NC(=S)Nc2ccc(N3CCCCC3)cc2)cc1[N+](=O)[O-] | 4µM* | -8% | 9 | ? | 3.2µM*
Cc1ccc(S/C=C\C(=O)c2ccccc2)cc1 | 14µM* | ? | -103* | 4.1µM* | -13%
NS(=O)(=O)c1ccc(CCN2C(=O)/C(=C\c3ccc(Cl)cc3)SC2=S)cc1 | -24% | ? | -85* | 10µM* | -17%
Cc1ccc[n+](CC(=O)Nc2ccc([N+](=O)[O-])cc2)c1 | ? | ? | -80* | 0% | 2%[1.91 µM]
CCOC(=O)c1sc(NC(=O)c2cc(-c3ccccc3C)nc3ccccc23)c(C#N)c1C | 8.9µM* | 3% | -83* | 2.6µM* | 8.9µM*
CCOC(=O)C1CCCN(S(=O)(=O)CCNC(=O)c2cccc(OC)c2)C1 (centres undefined) | / | -284% | -68* | ? | /
